# Hit rate of the full screen: of about 63,000 compounds, about 1,100 (1.7%) were called active. The full list was thinned out, with actives kept by preference. Measured potencies and affinities stand elsewhere. Values without a mark were called inactive.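 How the source made its calls: active means compounds whose percent cytotoxicity in the single-dose primary screen, scaled between solvent and toxic-drug controls, exceeds 50; inactive means the rest.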
# Assay: viability loss of HPDE-C7K cells – cell-based, fluorescence, HTS, primary screen (AID 431);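 further: 0% = DMSO solvent wells and 100% = doxorubicin-treated wells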
# Conditions: HPDE-C7K KRASV12 cells, Alamar Blue viability, 48 h; at 10 µM; hits give high values
row,SMILES,cytotoxicity
1,CCSc1sccc1C1C(C#N)=C(N)N(c2cccnc2)C2=C1C(=O)CC(C)(C)C2 (configuration not stated),30.9%
2,Cc1ccc(OCCN2CCN(C(=O)CCC(=O)Nc3nnc(C(C)C)s3)CC2)cc1,14.3%
3,O=C(c1ccco1)N1CCN(C(=O)c2cc(-c3ccncc3)nc3ccc(Br)cc23)CC1,1.3%
4,COC(=O)CSc1nnc(-c2ccccc2OC)o1,-18.2%
5,CCCCOc1ccccc1-c1cc(C(=O)O)[nH]n1,-9.2%
6,CC1(C)Nc2ccc(O)cc2-c2c1ssc2=S,87.7% (active)
7,N#Cc1nc(COc2ccc(-c3ccccc3)cc2)oc1NCCCN1CCOCC1,50.8% (active)
8,O=C(Nc1nccs1)c1ccc(COc2ccccc2Br)o1,51% (active)
9,C=CCn1c(=O)c(C#N)cc2c(=O)n3ccccc3nc21,4.5%
10,Cn1c(NC(=O)c2cccnc2)nc2ccccc21,0.4%
11,CCCOc1cccc(C(=O)Nc2cccc(NC(=O)c3ccco3)c2)c1,7.4%
12,CC(C)(C)N1C(=O)Cc2c1nc(N)c1c(N)nc(N3CCCCC3CO)c(C#N)c21 (configuration not stated),59.9% (active)
13,O=C(CNS(=O)(=O)c1cccs1)N1CCCC1,-3.8%
14,COc1nc(Nc2nc3ccccc3c(=O)[nH]2)nc2ccc(C)cc12,91.7% (active)
15,Cc1ccc2[nH]c(C)c(CN(C)C3CCN(C)CC3)c(=O)c2c1,-9.9%
16,COc1cccc(OC)c1-c1nn2c(-c3ccccc3Cl)nnc2s1,17.5%
17,CC(C)OC(=O)c1cc(=O)[nH]c2ccccc12,13.4%
18,CCN(CC)c1ccc(NC(=O)c2ccco2)c(C)c1,10.7%
19,O=C(CN1C(=O)c2ccccc2C1=O)Nc1cccnc1,10.7%
20,Cc1cc(C)nc(NC(=O)c2cccc(Cl)c2)n1,-1.9%
21,CCCCCn1c(CN2CCCCC2CC)nc2c1c(=O)n(C)c(=O)n2C (configuration not stated),8.3%
22,C=CCNc1nc(NCc2ccccc2)c(C#N)c2c1CN(C)CC2,19.2%
23,CC1(C)CC(=O)C2=C(C1)Nc1ccccc1NC2c1ccccn1 (configuration not stated),-20%
24,O=C(CSc1nnc(-c2ccccn2)n1Cc1ccccc1)N1CCCC1,-3%

row,SMILES,cytotoxicity
1,CCOC(=O)N1CCN(C(=O)c2c(O)c3cccc4c3n(c2=O)CC4)CC1,-3%
2,Cc1ccccc1S(=O)(=O)Cc1ccc(C(=O)NCCN2CCN(Cc3ccccc3)CC2)o1,3.7%
3,O=C(Nc1nnc(-c2ccco2)o1)C1CCCCC1,4.3%
4,O=C(Cn1c(=O)oc2ccccc21)N1CCCCC1,-21%
5,O=C(c1cc(-c2cccs2)on1)N1CCN(c2ccc(F)cc2)CC1,13.6%
6,CC1CCN(c2nnc(N3CCC(C)CC3)c3ccccc23)CC1,-2.9%
7,Cc1csc(NC(=O)c2nc(-c3ccccc3)n(-c3ccccc3)n2)n1,-19.1%
8,CCOC(=O)c1[nH]c(C)c(/C=N/O)c1C,0.1%
9,CCC(C)(C)NC(=O)C(c1cccn1C)N(C(=O)Cn1nnc2ccccc21)c1ccc(OC)cc1 (configuration not stated),41.6%
10,COc1ccc(-c2nc(N)ncc2-c2csc(C)n2)c(O)c1,-17.5%
11,Cc1cc(C)n(-c2nc3nonc3nc2-n2nc(C)cc2C)n1,-2.4%
12,COc1ccc(C(=O)N2CCCC(c3nc(-c4cccs4)no3)C2)cc1 (configuration not stated),3%
13,O=C(CCN1CCc2ccccc2C1)Nc1ccc2c(c1)OCO2,-0.3%
14,O=C(NCCCN1CCCCCC1)c1ccc(CS(=O)(=O)Cc2ccccc2F)o1,-3%
15,CC(=O)C1=C(C)N=c2s/c(=C/c3ccc4c(c3)OCO4)c(=O)n2C1c1ccc(N(C)C)cc1 (configuration not stated),-0.2%
16,COc1ccc(-c2nsc3c(N4CCCC4)ncnc23)cc1,11.5%
17,Cc1[nH]n2c(=O)cc(C(C)(C)C)nc2c1-c1ccccc1,81.8% (active)
18,CCC(=O)Nc1ccc(NC(=O)c2cc3ccccc3o2)cc1,-17.1%
19,O=C(COC(=O)c1ccc2c(c1)OCO2)NCc1ccc(Cl)cc1,8.3%
20,Cc1nc2ccccc2c(=O)n1/N=C/c1c(O)ccc2oc3c(c12)CCCC3,72.1% (active)
21,CCOc1ccc(-n2c(=O)cc(N3CCN(c4ccccc4)CC3)[nH]c2=O)cc1,7.9%
22,CCOc1ccccc1N1CCN(c2nc3ccccc3nc2C(C#N)C(=O)OC)CC1 (configuration not stated),50.6% (active)
23,COc1cc(C2Nc3cccc4cccc(c34)N2)cc(OC)c1OC(C)=O,83.6% (active)
